Source: PubChem
Only some compounds are listed: those with a hit (about 22% of all), similar ones and a draw of the others.
Pf growth 96h: Primary qHTS for delayed death inhibitors of the malarial parasite plastid, 96 hour incubation. AID 504834, 2011. P. falciparum luciferase reporter growth, 96 h. Potency, µM (doses to about 28.7 µM), without a hit: top-dose activity change, negative = inhibition, most hits filed as inhibitors. 6.9% of 320,000 active; further: potency means the concentration at half of the fitted maximal effect; on the % scale 0 is the no-effect control and ±100 the full control effect
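Two-generation exposure (96 h) targets delayed-death phenotype. Reporter parasites carrying integrated firefly luciferase, in red cells at 2% hematocrit and 0.05% parasitemia final, kept at 37 C, 5% CO2; luminescence loss indicates inhibition.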
LmPK inh: qHTS Assay for Inhibitors of Leishmania Mexicana Pyruvate Kinase (LmPK). Q27686. purified LmPK, Kinase-Glo ATP luminescence, 1 h. Potency, µM (doses to about 57.5 µM), for inactives: at the top dose activity change, negative = inhibition, hits mostly inhibitors. 0.37% of 290,000 active. AID 1721, 2009; further: potency means the concentration at half of the fitted maximal effect; on the % scale 0 is the no-effect control and ±100 the full control effect
Target sequence (Q27686 whole entry, looked up): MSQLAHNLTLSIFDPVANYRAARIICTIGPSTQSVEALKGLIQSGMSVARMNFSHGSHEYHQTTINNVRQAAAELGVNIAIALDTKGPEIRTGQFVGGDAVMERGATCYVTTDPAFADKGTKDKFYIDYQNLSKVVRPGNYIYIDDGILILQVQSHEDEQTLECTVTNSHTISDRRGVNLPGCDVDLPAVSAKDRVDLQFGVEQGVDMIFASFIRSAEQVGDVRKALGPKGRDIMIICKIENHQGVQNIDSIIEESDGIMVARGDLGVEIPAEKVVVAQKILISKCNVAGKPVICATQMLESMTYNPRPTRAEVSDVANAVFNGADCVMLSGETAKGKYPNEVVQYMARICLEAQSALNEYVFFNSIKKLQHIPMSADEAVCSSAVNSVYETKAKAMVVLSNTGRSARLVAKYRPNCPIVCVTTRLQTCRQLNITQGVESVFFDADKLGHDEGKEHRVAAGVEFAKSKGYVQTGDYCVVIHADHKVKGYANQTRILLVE
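Purified LmPK (0.1 nM) with 0.5 mM PEP and 0.1 mM ADP in imidazole buffer pH 7.2 with MgCl2/KCl, 1 h at room temperature. ATP formed was read by luciferase luminescence and normalized to no-enzyme and uninhibited controls.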
Pf growth 48h: Primary qHTS for delayed death inhibitors of the malarial parasite plastid, 48 hour incubation; P. falciparum luciferase growth in erythrocytes, 48 h; Potency, µM (top dose mostly 28.7 µM), for the others: at the top dose activity change, negative = inhibition, usual class: inhibitors; 5.9% of 310,000 active; further: potency means the concentration at half of the fitted maximal effect; on the % scale 0 is the no-effect control and ±100 the full control effect
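Compounds are pin-transferred into medium, infected erythrocytes (2% hematocrit, 0.1% parasitemia final) are added, and plates sit one parasite generation at 37 C in 5% CO2. Detection reagent is then added and luminescence measured.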
CHX counter: Cycloheximide Counterscreen for Small Molecule Inhibitors of Shiga Toxin. cell reporter, cycloheximide protein synthesis inhibition counterscreen. max response, %. 12% of 300,000 active; in the data active means max response mostly above about 13%, no sharp cut-off; inactive means mostly below about 14%; further: read at 38.3 µM for the half of the compounds with a filed dose; 0% is about no effect
Shiga toxin inh: A qHTS for Small Molecule Inhibitors of Shiga Toxin. Vero cells, Shiga toxin protein synthesis inhibition reporter. inhibition, % at 38.7 µM. 9.2% of 290,000 active; in the data active means inhibition mostly above about 28%, no sharp cut-off; inactive means mostly below about 43%; further: 0% is about no effect
Active calls of the source: *; ? = inconclusive; · = no result shown; [ ] = remark or other dose. Unless noted, the call rests on the fitted dose curve; in most records, active means well fitted inhibition curve with a large enough effect; inconclusive means small, poorly fitted or top-dose-only effect, or another doubt; inactive means no such curve, though single readings can be large or run the other way.

SMILES | Pf growth 96h | LmPK inh | Pf growth 48h | CHX counter | Shiga toxin inh
Cc1cccc2c(N)c3c(nc12)CCCC3 (tested in a mixture with another compound) | ? | 2.1% | 4.65µM* | 4.8 | 7.8
NC(=O)CC(NSc1ccccc1[N+](=O)[O-])C(=O)O (centres undefined) | 0.0% | -0.6% | 4.0% | -1.6 | -4.7
O=C(c1ccccc1)N1N=C(c2ccccc2)CC1(O)C(F)(F)F (centres undefined) | ? | 2.9% | 0.8% | -1.7 | -6.2
Clc1nccnc1N/N=C/c1ccc(Br)cc1 | -29.9% | 17.8µM* | 127.9% | 39.5* | 40.4*
CCN(CC)C(=O)CSc1nc(-c2cccs2)cc(-c2cccs2)c1C#N | ? | 6.0% | 8.28µM* | -0.9 | -9.5
CC(=O)N(CN1C(=O)c2ccccc2C1=O)c1cccc(C)c1 | 47.1% | 3.5% | -1.3% | -1.7 | 11.8
Cc1c(Cl)cccc1NC(=O)CN1C(=O)CSc2ncccc21 | ? | 5.2% | · | -3.0 | -12.1
CCC(c1nnnn1CCc1ccccc1)N(Cc1ccco1)Cc1cc2cc(C)cc(C)c2[nH]c1=O (centres undefined) | -19.3% | 1.7% | 11.7µM* | -2.1 | -12.8
O=C(Nc1ccc(C(=O)N2CCOCC2)cc1)Nc1cccc2ccccc12 | ? | -3.3%[11.5 µM] | 155.2% | 28.3 | 7.5
COc1ccc(C(=O)NCC(c2cccs2)N2CCc3ccccc32)c(OC)c1 (centres undefined) | 5.22µM* | · | 10.4µM* | · | ·
Fc1cccc(CN2CCN(c3nc4nonc4nc3NC3CC3)CC2)c1 | 6.6% | 1.1% | -15.8% | 0.7 | -1.7
O=C(Nc1ccc2c(c1)nc1n2CCOC1)c1ccco1 | 71.9%[5.75 µM] | 0.7% | 143.7% | 32.5* | 72.6*
CNCCCCOc1ccccc1-c1ccccc1 | 16.2% | -0.7% | -14.7% | -4.5 | -20.2
Cc1ccc2oc(C(=O)NC3CCS(=O)(=O)C3)c(C)c2c1 (centres undefined) | 94.9% | 3.5% | 53.3% | 29.9* | 35.0*
O=[N+]([O-])c1ccccc1N/N=C1\CC2CC=CC12 (centres undefined) | 31.3% | -7.5% | 55.8% | 30.7* | 108.3*
COc1cc(/C=C/c2ccc3cccc(OC)c3n2)c(OC(C)=O)c([N+](=O)[O-])c1 | ? | -0.5% | · | -2.7 | -1.9
O=C(NCc1ccncc1)c1cccc(S(=O)(=O)Nc2ccc(F)cc2)c1 | -18.2% | · | 22.9% | · | ·
CNC(=O)c1nnsc1S(=O)(=O)c1ccc(Cl)cc1 | ? | 1.5% | ? | 16.3 | -1.0
COc1ccc(N2CCN(C(=O)CN3CCN(c4nc(-c5ccc(F)cc5)cs4)CC3)CC2)cc1 | 22.3% | 6.0% | ? | -2.4 | -2.3
C[N+]1(CC(O)COCC2COc3ccccc3O2)CCOCC1 (centres undefined) | -10.4% | 10.0% | -25.7% | 2.5 | 19.5
Cc1ccc(-c2csc(N3CCN(c4ccc5nc(-c6ccncc6)n(CCN6CCCCC6)c5c4)CC3)n2)cc1 | ? | 0.4% | 1.47µM* | 13.4 | 5.0
COC(=O)c1ccc(CS(=O)(=O)c2ccc(F)cc2)o1 | 5.22µM* | 6.4% | -4.9% | -5.4 | -4.7
Clc1ccc(CSc2cc3c(nn2)-c2ccccc2CC3)cc1 | 70.8% | 2.0% | 37.5% | 15.0* | 50.5
Cc1cc(/C([O-])=C(/C(=S)Nc2ccc(F)cc2)[n+]2ccccc2)c(C)n1Cc1ccccc1Cl | 9.28µM* | 3.0% | ? | 9.5 | -5.2
O=[N+]([O-])c1ccc(C[n+]2cccc(O)c2)cc1 | 50.5% | · | 22.4% | · | ·
SMILES | Pf growth 96h | LmPK inh | Pf growth 48h | CHX counter | Shiga toxin inh
COc1ccc(NC(=O)CN(C)C(=O)c2cccc(S(=O)(=O)N3CCCc4ccccc43)c2)cc1 | ? | · | 13.1µM* | · | ·
CCc1[nH]nc(C(=O)N/N=C/c2ccncc2)c1C | 125.5% | -16.9% | 70.9% | 23.7* | 50.1*
Cn1cc(CCC(=O)N2CCCC(N3CCN(c4ccccc4F)CC3)C2)cn1 (centres undefined) | ? | 0.2% | 40.4% | 7.2 | 16.1
COC(=O)Nc1nc(-c2cc(Cl)ccc2Cl)cs1 | 6.9% | 3.0% | -23.9% | -4.7 | -2.0
CCC(=O)Nc1ccc(Cl)c(NC(=S)NC(=O)COc2ccc(Cl)cc2)c1 | 1.85µM* | -0.9% | 32.6% | -4.3 | -6.0
COc1ccccc1N1C(=O)S/C(=C\c2ccc(C)s2)C1=O | -26.8% | 0.7% | 29.8% | 21.8* | 27.8*
CC(C)NC(=O)COc1coc(CN2CCN(c3ccccc3)CC2)cc1=O | ? | -13.8% | 9.0% | -3.3 | -12.2
Nc1nc(-c2ccccn2)nc(N)c1Cc1c(F)cccc1Cl | ? | -10.7% | 11.7µM* | 34.5* | 42.7
COc1cc(C(=O)Nc2ccc3c(c2)Cc2cc(NC(=O)c4cc(OC)c(OC)c(OC)c4)ccc2-3)cc(OC)c1OC | ? | 6.2% | 6.2% | 0.7 | -15.8
CCCCSCc1nc2ccccn2c1Br | ? | 8.9% | ? | 31.4* | 56.4*
O=C(CSc1ccccc1)NC1CCCCCCC1 | 9.4% | 1.2% | 68.6% | 40.2* | 61.7*
Nc1nc2n(n1)C(c1cccs1)CC(c1ccccc1)N2 (centres undefined) | ? | -4.0% | 2.5% | -3.6 | -5.5
COc1ccc(C2C(C#N)=C(N)Oc3cccc(O)c32)cc1 (centres undefined) | -13.1% | 9.1% | -12.2% | 1.1 | ·
CCOC(=O)CSc1nc2ccc(N3CCOCC3)cc2c(=O)n1Cc1ccc2c(c1)OCO2 | · | -1.1% | 11.7µM* | 12.5 | 24.9
c1cncc(Nc2nc(-c3cccnc3)cs2)c1 | · | 2.9% | 0.0% | 11.6 | 20.6
Cc1ccc(NC2=Nc3ccccc3CC2)cc1 | 6.8% | -20.1% | -39.5% | 11.1* | 31.6
Cc1ccccc1NC(=O)c1ccc2c(c1)OCCO2 | -16.9% | -11.1% | 97.4% | 18.1* | 136.9*
CCOC(=O)C1CCN(C(=O)CN(c2cc(Cl)ccc2OC)S(=O)(=O)c2ccccc2)CC1 | ? | -6.0% | 14.7µM* | 1.0 | -5.9
Cc1cccc2c(N)c3c(nc12)N(C)CC3 | -9.1% | -0.4% | 5.5% | 1.8 | 5.5
O=C(c1cccc(C(F)(F)F)c1)N1CCC(O)(CS(=O)(=O)Cc2ccccc2)CC1 | 0.0% | 5.9% | 0.9% | -1.2 | -3.8
O=C(c1ccccc1Cl)N1CCC(n2cccc2)CC1 | 68.4% | 0.4% | 13.3% | -2.5 | 0.2
COc1ccc(C(CNC(=O)c2cccc(S(=O)(=O)Nc3ccc(F)cc3)c2)N(C)C)cc1 (centres undefined) | 9.28µM* | · | 11.7µM* | · | ·
